# MazEF act: activators of E. coli MazEF toxin-antitoxin RNase | P0AE70 | FAM/BHQ RNA-DNA oligo cleavage fluorescence, 5 h | activation, % at 20 µM | 0.32% of 350,000 active; in the data active = activation above about 50%
# Target sequence (P0AE70 whole entry, looked up): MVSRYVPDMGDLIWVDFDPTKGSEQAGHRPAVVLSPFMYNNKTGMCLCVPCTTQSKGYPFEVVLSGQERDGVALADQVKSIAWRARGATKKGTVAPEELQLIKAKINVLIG
# BoNT-F LC inh: inhibitors of Botulinum neurotoxin F light chain protease; Multiplex microsphere protease cleavage assay, flow cytometry; inhibition, % at 10 µM; 0.22% of 360,000 active; in the data active = inhibition above about 35%, passing the limit was not always enough; inconclusive = no clear call, values can overlap the other calls; also: plate controls were buffer without enzyme for full effect and enzyme alone for no effect
# Bead autofluor: flagged as autofluorescent in microsphere protease counterscreen; compound autofluorescence counterscreen, microsphere flow cytometry; stronger effect = higher value; fluorescence intensity (no concentration beside the values); 3.1% of 360,000 active; AID 624483; in the data active = fluorescence intensity above about 16000; inconclusive = no clear call, values can overlap the other calls
# Anthrax LF inh2: anthrax lethal factor protease inhibition. multiplex microsphere protease cleavage assay, LF. inhibition, % at 10 µM. 0.12% of 360,000 active. P15917; also: plate controls were buffer without enzyme for full effect and enzyme alone for no effect
# BoNT A protease: blocks Botulinum neurotoxin A light chain protease. 0.17% of 360,000 active. multiplex microsphere protease substrate cleavage, flow cytometry. inhibition, % at 10 µM; also: plate controls were buffer without enzyme for full effect and enzyme alone for no effect
# DUSP3 inh: DUSP3 (human) phosphatase inhibition; recombinant VHR phosphatase, pNPP absorbance; P51452; 0.52% of 290,000 active; inhibition, % at 13.3 µM; in the data active = inhibition above about 50%
# Target sequence (P51452 whole entry, looked up): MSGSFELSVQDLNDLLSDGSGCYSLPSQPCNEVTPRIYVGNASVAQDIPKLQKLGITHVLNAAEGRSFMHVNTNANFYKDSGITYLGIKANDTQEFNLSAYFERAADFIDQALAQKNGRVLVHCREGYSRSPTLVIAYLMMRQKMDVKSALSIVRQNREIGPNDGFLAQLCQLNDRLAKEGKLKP
# * hit, by the source's call; ? = inconclusive; . = no result given. Compounds with a hit are over-represented: about 4% of the library has one in this group of screens. Rule as the data show it, unless noted: active = inhibition above about 30%; inconclusive = no clear call, values can overlap the other calls; inactive = below that.
SMILES,MazEF act,BoNT-F LC inh,Bead autofluor,Anthrax LF inh2,BoNT A protease,DUSP3 inh
CC(C)(C)NC(=S)NCc1cccnc1,-5,-2,23776*,-2,-2,19
Cc1ccc(CNC(=O)CN(C(=O)N2CCN(C)CC2)S(=O)(=O)c2ccc(C)cc2)cc1,-3,.,.,.,.,.
CN1CCc2nc(SCC(=O)Nc3ccc(Cl)cc3)c(C#N)cc2C1,0,-38,1979,-4,3,.
Cc1cc(-c2csc(NC(=O)c3ccc(=O)[nH]c3)n2)c(C)n1Cc1ccco1,-8,4,3910,-11,-2,112*
COc1ccccc1-c1cc(C(=O)NCCc2ccccc2)no1,0,-28,3860,-2,-2,-34
O=C1C(=O)C(c2ccccc2)C(=O)C1c1ccccc1 (centres undefined),2,13,3905,-5,0,.
CC1CN(S(=O)(=O)Cc2ccccc2)CC(C)O1 (centres undefined),-16,-6,10968,-1,-1,-21
O=C(CN1C(=O)NC2(CCc3ccccc32)C1=O)Nc1ccc(N2CCOCC2)cc1 (centres undefined),-4,-3,16378*,-3,0,16
O=Cc1ccc(N2N=C(c3ccccc3)CC2c2ccccc2)cc1 (centres undefined),-19,53*,4507,2,42*,13
COc1c2c(nc3ccccc13)OC(C(C)(O)COC(C)=O)C2 (centres undefined),2,-1,6157,-3,0,-16
Cc1ccc(C)n1-c1nc(=S)[nH][nH]1,0,-1,16597*,-1,-1,23
CCCOc1ccc(C(=O)c2nc3c(n2O)CCCC3)cc1,3,0,22563*,3,1,20
COC1CCN(C(=O)c2ccc(OC3CCN(CCc4ccccc4)CC3)cc2)CC1,6,-2,3550,-3,-1,30
Cc1ccc(C)c(-n2c(-c3csc(C)c3)n[nH]c2=S)c1,-5,11,13477,-13,9,15
Cc1onc(-c2c(F)cccc2Cl)c1C(=O)Nc1sc2c(c1C(N)=O)CCC2,-8,-2,16903*,-3,-1,10
O=C(NCC(c1cccnc1)N1CCN(c2ccccc2F)CC1)Oc1ccccc1 (centres undefined),-1,-4,3497,-2,0,-12
Cc1ccc(-c2csc(NC(=O)C3=NN(C4CCS(=O)(=O)C4)C(=O)CC3)n2)cc1 (centres undefined),-33,-1,5114,-2,-2,1
O=C(NNC(=O)c1ccc([N+](=O)[O-])cc1)c1ccc(F)cc1,-2,-3,5987,-13,-1,.
CN1CCN(S(=O)(=O)c2ccc(-c3ccc(Cl)cc3)cc2)CC1,-1,-5,20018*,1,-1,-1
Cc1nn(Cc2ccc([N+](=O)[O-])cc2)c(=O)n1-c1ccccc1,-3,10,17702*,-10,?,4
Cc1ccc(C(=O)OCC(=O)Nc2ncc(C(F)(F)F)cc2Cl)cc1NC(=O)c1ccco1,5,-4,20917*,1,-4,-4
CCOc1cc2[nH]c(=S)n(CCCN(CC)CC)c(=O)c2cc1OCC,8,7,8924,9,0,-3
COc1ccc(CCCc2nnc(SCC(=O)Nc3cc(C)c(C)cc3Br)o2)cc1,-2,-4,21054*,-1,-1,3
CC1(C)Cc2nc3oc4c(=O)n(CC(=O)Nc5cccc(Cl)c5)cnc4c3cc2CO1,13,?,3143,-4,-2,31
CN1C/C(=C\c2ccc(N3CCOCC3)cc2)C(=O)/C(=C/c2ccc(N3CCOCC3)cc2)C1,57*,7,9043,33*,34*,-5
SMILES,MazEF act,BoNT-F LC inh,Bead autofluor,Anthrax LF inh2,BoNT A protease,DUSP3 inh
CCOC(=O)/C(=C/C1=CC(=C/N(C)C)/C(=O)O1)C(C)=O,-346,36*,2895,-8,0,18
O=C(CN1CCCCCC1)Nc1cccc(Br)c1,-10,-1,20288*,0,-2,25
COC(=O)c1ccccc1NC(=O)COC(=O)c1ccc(C)c(NC(=O)c2ccco2)c1,-2,0,21306*,0,?,6
CCC(=O)NN1CCc2cc3ccc(C)cc3nc21,16,15,4097,1,4,1
Cc1ccc(C(=O)Nc2cccc(-c3ccc(N4CCOCC4)nn3)c2)cc1C,11,-11,?,?,-1,.
CCCc1ncc(C(=O)c2ccc(OC)cc2)n1C,9,-5,24262*,-1,-3,16
CC(C(=O)Nc1ccc(C#N)cc1)N(C)Cc1cccs1 (centres undefined),-4,-4,4190,-4,-2,3
COc1ccc(-n2c(SCC(=O)Nc3ccc4c(c3)OCO4)nc3ccccc3c2=O)cc1,-6,-8,23540*,-6,-2,10
O=C(COC(=O)c1cccnc1Nc1ccccc1F)NCCN1C(=O)CSC1=O,-6,69*,4198,-1,10,31
COc1ccc(OC)c(NC(=O)COC(=O)c2cc3c(s2)CCC3)c1,2,11,2449,-2,1,43
CCCCCc1ccc(CC(=O)O)cc1,1,-5,25330*,-6,?,8
Cc1nn(-c2ccccc2)c2c1C1(C(=O)N(C)c3ccccc31)C(C#N)=C(N)O2 (centres undefined),-1,-1,9741,-6,0,-8
COc1nc(-c2ccc(C)cc2)ccc1-c1noc(-c2cccnc2)n1,-3,-2,3859,0,1,29
O=C(Nc1ccccc1)c1sc(Cl)nc1-c1ccccc1,12,-8,2620,-4,0,-10
CCCCOc1cccc(-c2cc(C(=O)NNC(=S)NCC)c3ccccc3n2)c1,3,-2,19871*,1,-1,27
c1ccc(-c2nnc3n2N=C(c2ccc4c(c2)OCO4)CS3)nc1,9,6,18035*,-1,5,13
COc1ccc(OCc2n[nH]c(=S)o2)cc1,6,-6,2782,1,0,-15
CN(C)S(=O)(=O)c1cccc(NC(=S)Nc2ccc(Cl)cc2Cl)c1,1,.,.,.,.,22
COc1ccc([N+](=O)[O-])cc1NC(=O)CCN1CCN(c2ccccc2OC)CC1,2,-7,2362,0,-1,4
CN(Cc1cc(=O)[nH]c2ccccc12)C(=O)c1ccccc1,7,4,19977*,-3,2,32
Cc1cc(C(=O)NP(=O)(N2CCOCC2)N2CCOCC2)c(C)n1-c1ccc(Br)cc1,5,-2,2488,0,-1,18
S=C(NCc1ccccc1)Nc1ccncc1,4,10,4115,-2,3,53*
CCOc1c(Cl)cc(CNC(C)(C)CC(C)(C)C)cc1OC,-10,4,21728*,-4,4,-4

# Screens from PubChem BioAssay.
